# Laboratory results taken from PubChem BioAssay (NCATS).
# Values joined by “and” are separate entries in the source; they are usually repeats but may differ in a detail not shown here. Equal values may be shown once. Inconclusive results are not listed. A call without a number means that no potency is given here. A number with no mark means an inactive call. Active and inactive are the calls of the source. Calls follow the shape of the dose curve; as a rule, active = well fitted curve in the direction sought with a large enough effect; inconclusive = small, poorly fitted or top-dose-only effect, or another doubt; inactive = no such curve, though single readings can be large; an effect the other way counts as inactive or inconclusive.
# Key:
# CRL-7250 [1] = experiment: Cytotoxic Profiling of Annotated Libraries Using Quantitative High-Throughput Screening (AID 1296008); conditions: Five cell lines viability, CellTiter-Glo ATP luminescence, 48-72 h; max response: active compounds read low; also: nearly all actives have a fitted effect of over 60% in size; also: potency is read from the fitted curve at half-maximal effect
# Outline: (§1)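 Compounds were pin-transferred onto cells and incubated 48 or 72 hr at 37 degree Celsius, 95% humidity. CellTiter-Glo was added, plates sat 10 min at room temperature, then ATP-coupled luminescence was imaged as the viability read-out.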
# HEK293 = experiment: as above; conditions: Five cell lines viability, CellTiter-Glo ATP luminescence, 48-72 h; max response: active compounds read low
# Outline: as §1
# HaCat [2] = experiment: as above; conditions: Five cell lines viability, CellTiter-Glo ATP luminescence, 48-72 h; max response: active compounds read low
# Outline: as §1
# NIH3T3 [3] = experiment: as above; conditions: Five cell lines viability, CellTiter-Glo ATP luminescence, 48-72 h; max response: active compounds read low
# Outline: as §1
# MCC-13 = experiment: qHTS assay to identify novel small-molecules to repurpose for Merkel cell carcinoma treatment (AID 1296009); conditions: MCC and control cell lines, CellTiter-Glo viability, 72 h; series mostly up to 46 µM; also: nearly all actives have a fitted effect of over 60% in size; also: potency is read from the fitted curve at half-maximal effect
# Outline: (§2)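 Viability readout: ATP luminescence (CellTiter-Glo) after 72 hr drug exposure at 37 degree celsius. Dose-response format was 8 points for NPC and 11 points for MIPE; data normalized to in-plate controls.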
# MCC-26 = experiment: as above; conditions: MCC and control cell lines, CellTiter-Glo viability, 72 h; series mostly up to 46 µM
# Outline: as §2
# MKL-1 = experiment: as above; conditions: MCC and control cell lines, CellTiter-Glo viability, 72 h; series mostly up to 46 µM
# Outline: as §2
# MKL-2 = experiment: as above; conditions: MCC and control cell lines, CellTiter-Glo viability, 72 h; series mostly up to 46 µM
# Outline: as §2
# WaGa = experiment: as above; conditions: MCC and control cell lines, CellTiter-Glo viability, 72 h; series mostly up to 46 µM
# Outline: as §2
# KB-3-1 = experiment: Cytotoxic Profiling of Annotated Libraries Using Quantitative High-Throughput Screening (AID 1296008); conditions: Five cell lines viability, CellTiter-Glo ATP luminescence, 48-72 h; max response: active compounds read low; also: nearly all actives have a fitted effect of over 60% in size; also: potency is read from the fitted curve at half-maximal effect
# Outline: as §1
# UISO = experiment: qHTS assay to identify novel small-molecules to repurpose for Merkel cell carcinoma treatment (AID 1296009); conditions: MCC and control cell lines, CellTiter-Glo viability, 72 h; series mostly up to 46 µM; also: nearly all actives have a fitted effect of over 60% in size; also: potency is read from the fitted curve at half-maximal effect
# Outline: as §2
# C33A = experiment: Primary qHTS to identify gynecologic anti-cancer compounds using libraries of approved drugs and bioactive compounds (AID 1345084); conditions: Gynecologic cancer cell panel viability, ATPlite luminescence, 48 h; series mostly up to 57.5 µM; also: nearly all actives have a fitted effect of over 55% in size
# Outline: (§3)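 Cells, 1,000 per well, were allowed to settle for 16 h at 37 C before compound addition. Five concentrations were tested for 48 h, and viability was read by ATPlite luminescence after 15 min at room temperature.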
# TAB113 = experiment: qHTS profiling for inhibitors of Plasmodium falciparum proliferation (AID 504749); also: nearly all actives have a fitted effect of over 60% in size; also: potency is read from the fitted curve at half-maximal effect; conditions: P. falciparum in erythrocytes, SYBR Green DNA, 72 h; series mostly up to 28.7 µM
# Outline: (§4)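 Quantitative HTS: compounds pinned into medium, infected erythrocytes added (0.3% parasitemia, 2.5% hematocrit), 72 h culture at 37 C under 5% CO2. Saponin/Triton lysis with SYBR Green I, overnight RT, then fluorescence read.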
# W2 = experiment: as above; conditions: P. falciparum in erythrocytes, SYBR Green DNA, 72 h; series mostly up to 28.7 µM
# Outline: as §4
# HEK293T = experiment: qHTS assay to identify novel small-molecules to repurpose for Merkel cell carcinoma treatment (AID 1296009); conditions: MCC and control cell lines, CellTiter-Glo viability, 72 h; at 44.8 µM (top of the series) unless noted; also: nearly all actives have a fitted effect of over 60% in size; also: potency is read from the fitted curve at half-maximal effect
# Outline: as §2
# CAOV3 = experiment: Primary qHTS to identify gynecologic anti-cancer compounds using libraries of approved drugs and bioactive compounds (AID 1345084); conditions: Gynecologic cancer cell panel viability, ATPlite luminescence, 48 h; series mostly up to 57.5 µM; also: nearly all actives have a fitted effect of over 55% in size
# Outline: as §3
# HACAT [4] = experiment: qHTS assay to identify novel small-molecules to repurpose for Merkel cell carcinoma treatment (AID 1296009); conditions: MCC and control cell lines, CellTiter-Glo viability, 72 h; at 44.8 µM (top of the series) unless noted; also: nearly all actives have a fitted effect of over 60% in size; also: potency is read from the fitted curve at half-maximal effect
# Outline: as §2
# TAB165 = experiment: qHTS profiling for inhibitors of Plasmodium falciparum proliferation (AID 504749); also: nearly all actives have a fitted effect of over 60% in size; also: potency is read from the fitted curve at half-maximal effect; conditions: P. falciparum in erythrocytes, SYBR Green DNA, 72 h; series mostly up to 28.7 µM
# Outline: as §4
# CRL-7250 [5] = experiment: qHTS assay to identify novel small-molecules to repurpose for Merkel cell carcinoma treatment (AID 1296009); conditions: MCC and control cell lines, CellTiter-Glo viability, 72 h; at 44.8 µM (top of the series) unless noted; also: nearly all actives have a fitted effect of over 60% in size; also: potency is read from the fitted curve at half-maximal effect
# Outline: as §2
# NIH3T3 [6] = experiment: as above; conditions: MCC and control cell lines, CellTiter-Glo viability, 72 h; at 44.8 µM (top of the series) unless noted
# Outline: as §2
compound,measurement,setting,value
C=C[C@@H]1CN2CCC1C[C@@H]2[C@@H](O)c1ccnc2ccccc12 (stereo partly drawn),max response,CRL-7250 [1],-5.2%
same,Potency,HEK293,18.7 µM (active)
same,max response,HaCat [2],-17.4%
same,max response,NIH3T3 [3],-16.7%
same,Potency,MCC-13,inactive
same,Potency,MCC-26,inactive
same,Potency,MKL-1,inactive
same,Potency,MKL-2,inactive
same,Potency,WaGa,inactive
CS(=O)(=O)c1ccc(C(=O)C2C(=O)CCCC2=O)c([N+](=O)[O-])c1,max response,CRL-7250 [1],-5.31%
same,max response,HEK293,-9.25%
same,max response,KB-3-1,-20.3%
same,max response,NIH3T3 [3],4.33%
same,Potency,MCC-13,inactive
same,Potency,MCC-26,inactive
same,Potency,MKL-1,inactive
same,Potency,MKL-2,inactive
same,Potency,UISO,inactive
same,Potency,WaGa,inactive
same,Potency,C33A,inactive
CCCCCCCCCCCCCCCC[N+](C)(C)C,Potency,TAB113,8.91 µM (active)
same,Potency,W2,6.75 µM (active)
same,Potency,CRL-7250 [1],6.68 µM (active)
same,Potency,HEK293,5.96 µM (active)
same,Potency,HaCat [2],2.11 µM (active)
same,Potency,NIH3T3 [3],21.1 µM (active)
same,Potency,MCC-26,26.6 µM (active)
same,Potency,MKL-1,944 nM (active)
same,Potency,MKL-2,750 nM (active)
same,Potency,WaGa,2.37 µM (active)
CO[C@H]1CCC(O[C@H]2C[C@H]([C@]3(C)CC[C@]4(C[C@H](O)[C@@H](C)[C@@H]([C@@H](C)C=C(C)C(=O)[C@H](C)C[C@H](C)C(=O)O)O4)O3)O[C@]3(O[C@@H]([C@H]4O[C@@](O)(CO)[C@H](C)C[C@H]4C)C[C@H]3C)[C@H]2C)O[C@H]1C (stereo partly drawn),Potency,CRL-7250 [1],1.05 µM (active)
same,Potency,HEK293,0.59 µM (active)
same,max response,HaCat [2],-21.4%
same,Potency,MCC-26,inactive
same,Potency,MKL-1,935 nM (active)
same,Potency,MKL-2,662 nM (active)
same,Potency,WaGa,0.935 µM (active)
C=CC(=O)NCNC(=O)C=C,max response,CRL-7250 [1],-10.1%
same,outcome,HEK293,inactive
same,max response,HaCat [2],-16.1%
same,max response,KB-3-1,1.85%
same,max response,NIH3T3 [3],-14.2%
same,outcome,HEK293T,inactive [at 92 µM]
same,Potency,MCC-13,inactive
same,Potency,MKL-1,inactive
same,Potency,UISO,inactive
same,Potency,C33A,inactive
CC(C)NCC(O)c1ccc([N+](=O)[O-])cc1 (stereo not drawn),max response,CRL-7250 [1],-2.22%
same,max response,HEK293,-8.6%
same,max response,HaCat [2],-38.9%
same,max response,KB-3-1,-11.6%
same,max response,NIH3T3 [3],-0.143%
same,Potency,MCC-13,inactive
same,Potency,MCC-26,inactive
same,Potency,MKL-1,inactive
same,Potency,MKL-2,inactive
same,Potency,UISO,inactive
same,Potency,WaGa,inactive
same,Potency,C33A,inactive
same,Potency,CAOV3,inactive
C[C@@H]1CC[C@H]2[C@@H](C)C(=O)O[C@@H]3O[C@@]4(C)CC[C@H]1[C@]32OO4,max response,CRL-7250 [1],-21.1%
same,max response,HaCat [2],-10.9%
same,max response,KB-3-1,-6.88%
same,max response,NIH3T3 [3],-12.8%
same,Potency,MCC-13,inactive
same,Potency,MCC-26,inactive
same,Potency,MKL-1,inactive
same,Potency,MKL-2,inactive
CCOC(=O)c1c(C(C#N)=CN)c2ccc(Cl)c(Cl)c2n1C,max response,CRL-7250 [1],3.66%
same,outcome,HaCat [2],inactive
same,max response,KB-3-1,-3.02%
same,max response,NIH3T3 [3],2.89%
same,outcome,HACAT [4],inactive
same,Potency,MCC-13,inactive
same,Potency,MCC-26,inactive
same,Potency,MKL-1,inactive
same,Potency,MKL-2,inactive
same,Potency,UISO,inactive
same,Potency,WaGa,inactive
C1CCC(NC2CCCCC2)CC1,Potency,TAB113,inactive
same,Potency,TAB165,inactive
same,Potency,W2,inactive
same,outcome,CRL-7250 [1],inactive
same,max response,HaCat [2],3.35%
same,max response,KB-3-1,6.25%
same,max response,NIH3T3 [3],-2.97%
same,outcome,CRL-7250 [5],inactive
same,Potency,MCC-13,inactive
same,Potency,MCC-26,inactive
same,Potency,MKL-1,inactive
same,Potency,MKL-2,inactive
same,Potency,UISO,inactive
same,Potency,WaGa,inactive
same,Potency,C33A,inactive
CC(N[C@H]1C[C@H]1c1ccccc1)c1ccc2c(c1)OCCO2 (stereo partly drawn),max response,CRL-7250 [1],1.35% and -26.3%
same,outcome,HaCat [2],inactive
same,max response,KB-3-1,2.53% and -2.54%
same,max response,NIH3T3 [3],4.85% and -28.5%
same,outcome,HACAT [4],inactive
same,Potency,MCC-13,inactive
same,Potency,MKL-1,inactive
same,Potency,MKL-2,inactive
same,Potency,UISO,inactive
same,Potency,WaGa,inactive
same,Potency,C33A,inactive
same,Potency,CAOV3,inactive
O=C1C=CC[C@@H]2[C@H]3CCCN4CCC[C@@H](CN12)[C@@H]34,max response,CRL-7250 [1],-6.72% and -5.8%
same,max response,HaCat [2],-19.8% and -9.45%
same,max response,KB-3-1,5.89%
same,outcome,NIH3T3 [3],inactive
same,outcome,HEK293T,inactive
same,Potency,MCC-13,inactive
same,Potency,MKL-1,inactive
same,Potency,MKL-2,inactive
same,outcome,NIH3T3 [6],inactive
same,Potency,UISO,inactive
same,Potency,WaGa,inactive
same,Potency,C33A,inactive
CC(C)(C)C(O)C(Oc1ccc(Cl)cc1)n1cncn1 (stereo not drawn),outcome,CRL-7250 [1],inactive
same,max response,HaCat [2],0.929%
same,max response,KB-3-1,-16.3%
same,max response,NIH3T3 [3],3.17%
same,outcome,CRL-7250 [5],inactive [at 92 µM]
same,Potency,MCC-13,inactive
same,Potency,MCC-26,inactive
same,Potency,C33A,inactive
same,Potency,CAOV3,inactive
CSCC[C@@H](NC(=O)[C@@H](Cc1ccccc1)NC(=O)CNC(=O)CNC(=O)[C@@H](N)Cc1ccc(O)cc1)C(=O)O,max response,CRL-7250 [1],2.24%
same,outcome,HaCat [2],inactive
same,max response,KB-3-1,3.04%
same,max response,NIH3T3 [3],2.68%
same,outcome,HACAT [4],inactive
same,Potency,MCC-13,inactive
same,Potency,MCC-26,inactive
same,Potency,MKL-1,inactive
same,Potency,MKL-2,inactive
same,Potency,UISO,inactive
same,Potency,WaGa,inactive
COc1ccc2c(c[n+](C)c3c4cc5c(cc4ccc23)OCO5)c1OC,Potency,CRL-7250 [1],16.6 µM (active)
same,Potency,HEK293,2.96 µM (active)
same,Potency,KB-3-1,26.4 µM (active)
same,Potency,MKL-1,2350 nM (active)
same,Potency,MKL-2,743 nM (active)
same,Potency,WaGa,3.32 µM (active)
C=C1C[C@H]2[C@H]3CCC(=O)[C@@]3(C)CC[C@@H]2[C@@]2(C)C=CC(=O)C=C12,max response,CRL-7250 [1],-22.6%
same,outcome,HaCat [2],inactive
same,max response,KB-3-1,8.58%
same,max response,NIH3T3 [3],-14.2%
same,outcome,HACAT [4],inactive
same,Potency,MCC-13,inactive
same,Potency,MCC-26,inactive
same,Potency,MKL-1,inactive
same,Potency,UISO,inactive
